# Assay results published in PubChem BioAssay.
# Activity calls are given as the source filed them.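 Rule for the calls, unless noted: active = normalized viability below 100% at a tested concentration; inactive = the rest.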
# What was measured:
# [1] = sensitizers of A549 cells to miR-34 induction, primary screen, imaging, A549 dox-inducible miR-34, nuclei and caspase counts (AID 1347080;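 active = compounds whose cell count with miR-34 switched on is under 0.7 times the count with it off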); conditions: A549 miR-34 inducible, Hoechst nuclei count, 48 h
# [2] = survival rescue of mitochondrial mutant cells in low glucose, primary screen, MELAS cybrids, Rieske KO mouse fibroblasts, CellTiter-Glo (AID 1508586;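 active = mean z-score across replicates of 1.96 or higher in either the MELAS or the Rieske mutant cell line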;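 note: z relative to plate mean and SD of compound and empty wells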)
# [3] = ovarian cancer cell viability with rucaparib, profiling panel, oncology-focused library, rucaparib conditional (AID 1508598); conditions: patient-derived ovarian cancer cells, CellTiter-Glo viability, 144 h, stronger effect = lower value
# [4] = stronger effect = lower value, cell number ratio, induced over uninduced
# [5] = measured here: relative caspase fold change +Dox/-Dox
# [6] = measured here: total cells with miR-34 induction, stronger effect = lower value
# [7] = measured here: total cells without miR-34 induction
# [8] = MELAS cybrid survival, CellTiter-Glo 48 h, stronger effect = higher value
# [9] = Rieske KO mouse fibroblast survival, CellTiter-Glo 72 h
# [10] = at 0.000305 µM, OCI-C5x cells, with rucaparib 10 µM, 100% = cells with rucaparib alone
# [11] = at 0.000305 µM, OCI-C5x cells, without rucaparib
# [12] = at 0.000305 µM, OCI-P5x cells, with rucaparib 20 µM, 100% = cells with rucaparib alone
# [13] = at 0.000305 µM, OCI-P5x cells, without rucaparib
# [14] = at 0.00122 µM, OCI-C5x cells, with rucaparib 10 µM, 100% = cells with rucaparib alone
# [15] = at 0.00122 µM, OCI-C5x cells, without rucaparib
# [16] = at 0.00122 µM, OCI-P5x cells, with rucaparib 20 µM, 100% = cells with rucaparib alone
# [17] = at 0.00122 µM, OCI-P5x cells, without rucaparib
# [18] = at 0.00488 µM, OCI-C5x cells, with rucaparib 10 µM, 100% = cells with rucaparib alone
# [19] = at 0.00488 µM, OCI-C5x cells, without rucaparib
# [20] = at 0.00488 µM, OCI-P5x cells, with rucaparib 20 µM, 100% = cells with rucaparib alone
# [21] = at 0.00488 µM, OCI-P5x cells, without rucaparib
# [22] = at 0.0195 µM, OCI-C5x cells, with rucaparib 10 µM, 100% = cells with rucaparib alone
# [23] = at 0.0195 µM, OCI-C5x cells, without rucaparib
# [24] = at 0.0195 µM, OCI-P5x cells, with rucaparib 20 µM, 100% = cells with rucaparib alone
# [25] = at 0.0195 µM, OCI-P5x cells, without rucaparib
# [26] = at 0.0781 µM, OCI-C5x cells, with rucaparib 10 µM, 100% = cells with rucaparib alone
# [27] = at 0.0781 µM, OCI-C5x cells, without rucaparib
# [28] = at 0.0781 µM, OCI-P5x cells, with rucaparib 20 µM, 100% = cells with rucaparib alone
# [29] = at 0.0781 µM, OCI-P5x cells, without rucaparib
# [30] = at 0.313 µM, OCI-C5x cells, with rucaparib 10 µM, 100% = cells with rucaparib alone
# [31] = at 0.313 µM, OCI-C5x cells, without rucaparib
# [32] = at 0.313 µM, OCI-P5x cells, with rucaparib 20 µM, 100% = cells with rucaparib alone
# [33] = at 0.313 µM, OCI-P5x cells, without rucaparib
# [34] = at 1.25 µM, OCI-C5x cells, with rucaparib 10 µM, 100% = cells with rucaparib alone
# [35] = at 1.25 µM, OCI-C5x cells, without rucaparib
# [36] = at 1.25 µM, OCI-P5x cells, with rucaparib 20 µM, 100% = cells with rucaparib alone
# [37] = at 1.25 µM, OCI-P5x cells, without rucaparib
# [38] = at 5 µM, OCI-C5x cells, with rucaparib 10 µM, 100% = cells with rucaparib alone
# [39] = at 5 µM, OCI-C5x cells, without rucaparib
# [40] = at 5 µM, OCI-P5x cells, with rucaparib 20 µM, 100% = cells with rucaparib alone
# [41] = at 5 µM, OCI-P5x cells, without rucaparib
compound,measurement,setting,value
CC(C)(Cc1ccc2ccccc2c1)NCC(O)COc1cccc(Cl)c1C#N (centres undefined),fold change,[1]; [4],0.92 (inactive)
same,fold change,[1]; [5],0.745
same,cell count,[1]; [6],8560
same,cell count,[1]; [7],9310
same,z-score,[2]; [8],-0.327 (inactive)
same,z-score,[2]; [9],0.584
CC(C)(C)c1cc(C(=O)C(C#N)=NNc2cccc(Cl)c2)no1,fold change,[1]; [4],0.873 (inactive)
same,fold change,[1]; [5],0.45
same,cell count,[1]; [6],4320
same,cell count,[1]; [7],4950
same,z-score,[2]; [8],-0.557 (inactive)
same,z-score,[2]; [9],-3.22
Nc1nonc1C(=Nc1ccc(F)c(Cl)c1)NO,fold change,[1]; [4],0.862 (inactive)
same,fold change,[1]; [5],0.685
same,cell count,[1]; [6],8500
same,cell count,[1]; [7],9860
same,z-score,[2]; [8],-0.315 (inactive)
same,z-score,[2]; [9],1.22
same,viability,[3]; [10],127% (inactive)
same,viability,[3]; [11],108% (inactive)
same,viability,[3]; [12],87% (active)
same,viability,[3]; [13],92.2% (active)
same,viability,[3]; [14],121% (inactive)
same,viability,[3]; [15],110% (inactive)
same,viability,[3]; [16],90.4% (active)
same,viability,[3]; [17],100% (active)
same,viability,[3]; [18],122% (inactive)
same,viability,[3]; [19],114% (inactive)
same,viability,[3]; [20],94% (active)
same,viability,[3]; [21],98% (active)
same,viability,[3]; [22],124% (inactive)
same,viability,[3]; [23],101% (inactive)
same,viability,[3]; [24],99.2% (active)
same,viability,[3]; [25],95.7% (active)
same,viability,[3]; [26],116% (inactive)
same,viability,[3]; [27],107% (inactive)
same,viability,[3]; [28],105% (inactive)
same,viability,[3]; [29],100% (active)
same,viability,[3]; [30],116% (inactive)
same,viability,[3]; [31],107% (inactive)
same,viability,[3]; [32],99.5% (active)
same,viability,[3]; [33],102% (inactive)
same,viability,[3]; [34],127% (inactive)
same,viability,[3]; [35],115% (inactive)
same,viability,[3]; [36],91.9% (active)
same,viability,[3]; [37],99.5% (active)
same,viability,[3]; [38],114% (inactive)
same,viability,[3]; [39],120% (inactive)
same,viability,[3]; [40],79% (active)
same,viability,[3]; [41],90.1% (active)
Cc1cc(C)c(-c2csc(NC(=O)c3ccccc3)n2)c(C)c1,fold change,[1]; [4],0.83 (inactive)
same,fold change,[1]; [5],0.759
same,cell count,[1]; [6],3610
same,cell count,[1]; [7],4340
same,z-score,[2]; [8],-0.374 (inactive)
same,z-score,[2]; [9],0.994
same,viability,[3]; [10],97.8% (active)
same,viability,[3]; [11],101% (inactive)
same,viability,[3]; [12],104% (inactive)
same,viability,[3]; [13],97.3% (active)
same,viability,[3]; [14],113% (inactive)
same,viability,[3]; [15],97.2% (active)
same,viability,[3]; [16],101% (inactive)
same,viability,[3]; [17],104% (inactive)
same,viability,[3]; [18],108% (inactive)
same,viability,[3]; [19],107% (inactive)
same,viability,[3]; [20],103% (inactive)
same,viability,[3]; [21],104% (inactive)
same,viability,[3]; [22],104% (inactive)
same,viability,[3]; [23],96.2% (active)
same,viability,[3]; [24],103% (inactive)
same,viability,[3]; [25],105% (inactive)
same,viability,[3]; [26],111% (inactive)
same,viability,[3]; [27],105% (inactive)
same,viability,[3]; [28],105% (inactive)
same,viability,[3]; [29],102% (inactive)
same,viability,[3]; [30],111% (inactive)
same,viability,[3]; [31],103% (inactive)
same,viability,[3]; [32],104% (inactive)
same,viability,[3]; [33],101% (inactive)
same,viability,[3]; [34],113% (inactive)
same,viability,[3]; [35],104% (inactive)
same,viability,[3]; [36],103% (inactive)
same,viability,[3]; [37],100% (active)
same,viability,[3]; [38],99.6% (active)
same,viability,[3]; [39],113% (inactive)
same,viability,[3]; [40],86.6% (active)
same,viability,[3]; [41],95.6% (active)
C=CS(=O)(=O)NC1CCN(C(=O)CNc2cc(I)c(Cl)cc2OC)CC1,fold change,[1]; [4],1.09 (inactive)
same,fold change,[1]; [5],0.391
same,cell count,[1]; [6],4400
same,cell count,[1]; [7],4020
same,z-score,[2]; [8],0.491 (inactive)
same,z-score,[2]; [9],1.48
same,viability,[3]; [10],129% (inactive)
same,viability,[3]; [11],112% (inactive)
same,viability,[3]; [12],97.3% (active)
same,viability,[3]; [13],100% (inactive)
same,viability,[3]; [14],117% (inactive)
same,viability,[3]; [15],106% (inactive)
same,viability,[3]; [16],108% (inactive)
same,viability,[3]; [17],101% (inactive)
same,viability,[3]; [18],110% (inactive)
same,viability,[3]; [19],116% (inactive)
same,viability,[3]; [20],103% (inactive)
same,viability,[3]; [21],102% (inactive)
same,viability,[3]; [22],117% (inactive)
same,viability,[3]; [23],102% (inactive)
same,viability,[3]; [24],101% (inactive)
same,viability,[3]; [25],96.9% (active)
same,viability,[3]; [26],121% (inactive)
same,viability,[3]; [27],107% (inactive)
same,viability,[3]; [28],107% (inactive)
same,viability,[3]; [29],90.5% (active)
same,viability,[3]; [30],119% (inactive)
same,viability,[3]; [31],93.3% (active)
same,viability,[3]; [32],93.4% (active)
same,viability,[3]; [33],95.6% (active)
same,viability,[3]; [34],111% (inactive)
same,viability,[3]; [35],106% (inactive)
same,viability,[3]; [36],96.2% (active)
same,viability,[3]; [37],84.8% (active)
same,viability,[3]; [38],117% (inactive)
same,viability,[3]; [39],105% (inactive)
same,viability,[3]; [40],90.8% (active)
same,viability,[3]; [41],86% (active)
CN(C)CCOc1ccc(-c2nc(-c3ccc4c(c3)CCC4=NO)c(-c3ccncc3)[nH]2)cc1,fold change,[1]; [4],0.921 (inactive)
same,fold change,[1]; [5],1.04
same,cell count,[1]; [6],6630
same,cell count,[1]; [7],7200
same,z-score,[2]; [8],-0.178 (inactive)
same,z-score,[2]; [9],0.963
same,viability,[3]; [10],124% (inactive)
same,viability,[3]; [11],144% (inactive)
same,viability,[3]; [12],72.5% (active)
same,viability,[3]; [13],88.8% (active)
same,viability,[3]; [14],121% (inactive)
same,viability,[3]; [15],132% (inactive)
same,viability,[3]; [16],70.7% (active)
same,viability,[3]; [17],68.7% (active)
same,viability,[3]; [18],121% (inactive)
same,viability,[3]; [19],153% (inactive)
same,viability,[3]; [20],70.2% (active)
same,viability,[3]; [21],74.7% (active)
same,viability,[3]; [22],109% (inactive)
same,viability,[3]; [23],138% (inactive)
same,viability,[3]; [24],69.4% (active)
same,viability,[3]; [25],73.6% (active)
same,viability,[3]; [26],125% (inactive)
same,viability,[3]; [27],133% (inactive)
same,viability,[3]; [28],83.1% (active)
same,viability,[3]; [29],111% (inactive)
same,viability,[3]; [30],119% (inactive)
same,viability,[3]; [31],140% (inactive)
same,viability,[3]; [32],85.3% (active)
same,viability,[3]; [33],114% (inactive)
same,viability,[3]; [34],120% (inactive)
same,viability,[3]; [35],153% (inactive)
same,viability,[3]; [36],78.5% (active)
same,viability,[3]; [37],108% (inactive)
same,viability,[3]; [38],136% (inactive)
same,viability,[3]; [39],187% (inactive)
same,viability,[3]; [40],1.04% (active)
same,viability,[3]; [41],102% (inactive)
